# Columns and labels:
# Test in all cases: PBM binding z-score (relative to random genomic background probes); higher = stronger binding; sequences stand for … in GC…GCGATTGACAGCGTAGAATGAAGG
# [1] = test system: RARb homodimer (NR concentration 270 nM)
# Outline: (§1)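 Regression normalization was applied to scanned fluorescence from custom Agilent 4×180K protein-binding microarrays. Before scanning, arrays were incubated 1 h with ligand-free nuclear receptor dimers, and binding was detected with antibodies against each partner (one per run). Binding z-scores use the random background probes as reference.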
# [2] = test system: RARg:RXRa (NR concentration 270 nM, RXRa partner concentration 90 nM)
# Outline: as §1
# [3] = test system: RARg homodimer (NR concentration 270 nM)
# Outline: as §1
# [4] = test system: RXRa DBDmut IVT, anti-RXR (DBD mutation: RXRa K156A/R161A, NR concentration 90 nM)
# Outline: as §1
# [5] = test system: RXRa homodimer (NR concentration 180 nM)
# Outline: as §1
# [6] = test system: THRa:RXRa (NR concentration 90 nM, RXRa partner concentration 90 nM)
# Outline: as §1
# [7] = test system: THRa homodimer (NR concentration 90 nM)
# Outline: as §1
# [8] = test system: VDR homodimer (NR concentration 270 nM)
# Outline: as §1
Sequence,PBM binding z-score [1],PBM binding z-score [2],PBM binding z-score [3],PBM binding z-score [4],PBM binding z-score [5],PBM binding z-score [6],PBM binding z-score [7],PBM binding z-score [8]
CCTAGCAGGCCAATCTGGGTCACTCGAGGCTTGA,2.3,1.11,1.12,-0.0882,0.738,3.7,0.253,0.136
GCTGCTAGATCAACTGATGGTCAGCTAAAGCTCG,-0.449,-0.186,-0.352,-0.229,-0.482,-0.352,-1.12,-0.805
GCTCGGAGGACAAGGTCAGACCTTTGTCCGTAGA,3.1,3.68,3.51,0.424,3.12,2.94,1.47,0.924
CCTAGTTGGTCCAGGTCACACACGCTATAGGTAC,3.15,2.68,2.73,1.35,2.64,3.72,3.98,2.54
ATCGAAAGGTCGAAGGTGAGAATACCCACCCGAA,2.62,4.34,4.24,1.42,5.85,2.23,-0.0436,0.515
TCTGCCAGGTCAACGATGGTCAGCTAATCTGCTA,3.43,4.4,5.08,1.41,3.42,3.55,1.7,0.359
TCATATAGGTAATACAGGTGACAGTCGGCATCTA,0.657,0.874,0.762,1.5,1.08,0.809,0.0912,-0.0475
GCAGACAGGTCAAACGCAGGTAACTCAGGGTGGC,2.7,5.58,4.53,2.16,4.65,3.23,-0.195,0.795
TCTATTAGTTGAAGGGCAAGCGACGAGTCCGTTT,1.28,0.558,0.708,1.59,0.725,0.196,0.0509,1.23
TCTCGGAAGACACGAAAGGTCAGAGCTCGACATC,4.18,4.01,4.27,1.06,4.27,2.58,0.266,0.21
CCAGACAAGTGAGAAGGTAACTCAGCCTCGATTA,0.174,0.0341,0.205,0.366,0.108,0.152,0.461,0.281
ACTAGCAGCCCAAGTTTGGGTCACTCAAACAAAG,1.74,0.618,0.518,-0.56,0.612,2.1,1.15,-0.0283
TAGCCTAGATCATGGGCCAGTATACCACGCGAAC,-0.389,-0.301,-0.388,-0.748,-0.39,-0.674,-0.848,-0.532
CCTTACGGTTCACTCCAGGTTATAGCATCGGAGT,1.62,1.48,0.86,3.44,1.89,4.66,1.33,3.65
CCTAGCAGGCCGATCTGGGTCACTCAAGGCTTGA,1.59,0.546,0.594,-0.129,0.768,2.97,0.256,-0.162
GCTAGTTGGGCAGTAAAAGGTCACACACCGGTCG,5.15,5.03,4.7,0.364,5.38,3.49,1.62,1.66
TAGCCTAGGTCATGCCGGCCAGTATAGTGTCGGC,2.79,3.6,3.93,0.522,2.62,2.72,0.854,0.14
TAGCCTAGGTCATTCAGGGGCCATTATAGAAAGC,3.54,6.28,4.48,2.04,3.12,3.69,1.13,1.96
GTTAGTTGGTCAGTAAAAGGTCACACACCGGTCG,5.25,5.67,5.37,1.14,6.08,3.68,2.18,2.3

Sequence,PBM binding z-score [1],PBM binding z-score [2],PBM binding z-score [3],PBM binding z-score [4],PBM binding z-score [5],PBM binding z-score [6],PBM binding z-score [7],PBM binding z-score [8]
ATATGTAGGTTATCCGGTCATTCAGTTTGCGCAT,2.35,2.11,1.83,0.932,1.4,1.67,1.08,1.53
CCTGCTAGGTCATGGTCAGCTGATCTACAGTATG,3.13,3.97,4.53,1.96,3.2,3.17,1.23,0.608
ATATGTAGGTTAGCTGGGGTCATTTAGACTAGGC,3.75,3.88,2.65,2.15,5.02,5.36,3,4.51
TAGCCTAGGTCTGATCGGGCCAGTATACGCTATA,-0.807,-0.244,-0.187,-1.28,-0.358,0.71,-0.845,-0.912
CGAACTAGGTCATTGACAGGAAAGTGAATAGTAA,2.15,3.65,3.62,2.19,2.61,2.27,0.512,0.797
ACATGTAGGTTAAGGGTCATTCAGGTTGGTTCGC,3.49,4.68,3.24,2.73,5.95,3.42,2.01,4.91
TATACAGGGTAAAAGGCCAGAGTACGAATGTCGA,1.6,1.56,1.59,-0.337,1.11,0.651,-0.663,0.418
CGTACAAGGTCAAGGTCAGTGAAAGAGACTCGAA,5.35,6.85,7.48,3.82,6.83,4.45,3.84,3.49
CCTTCCGGGTCACGAGGTTATAGCACGACGAGCG,4.02,6.06,5.4,1.68,7.05,4.22,2.95,2.57
ATCGAAAGCTCGACGAGGTGAGTATACACCGTTT,-0.193,-0.12,0.303,-0.125,0.189,1.02,0.249,-0.291
TCATATAGGTAAATGCTAGGTGAAAGTTCGATCT,1.2,0.926,0.552,1.97,1.35,1.75,0.835,0.742
CCGACCGGGGCATAAGGTTACCATAAGCCAGCCC,2,2.18,1.62,-0.289,1.68,2.57,1.66,0.0101
CCTTACGGCTCACTCCAGGTTATAGCATCGGAGT,0.313,-0.122,0.148,0.487,-0.0506,1.15,0.628,0.0912
TGATATAGGTAAAAGGTGAAAGTCGGTGTGGTAA,2.03,1.86,1.13,-0.0828,2.92,1.8,0.423,0.42
CCTTACGGGTCATGGTTATAGCACGGGTGGTACG,3.03,4.4,3.82,0.187,4.81,2.67,-0.082,0.582
TCTTGTTGATCAAGCAGGTTAAGAAAGCCTGAGT,0.418,-0.0831,-0.348,0.561,0.248,0.444,-0.1,0.0832
TCATATAGGTAAAAGTTGAAAGTCGGTGTGGTAA,0.645,0.703,0.395,1.69,1.83,0.586,-0.0355,0.425
AGAAGGAGGGCAATGAGTTGATAGCACGGGTGGC,1.51,0.896,1.46,0.955,0.646,0.385,0.339,2.51
TCATATAGGTAAACAGGAGAAAGTCCGTAAGTTA,-0.0173,0.0941,0.0897,1.4,0.771,0.0424,-0.0606,0.309

Sequence,PBM binding z-score [1],PBM binding z-score [2],PBM binding z-score [3],PBM binding z-score [4],PBM binding z-score [5],PBM binding z-score [6],PBM binding z-score [7],PBM binding z-score [8]
CATACAGGGTCAGGTAGGCCAGAGTAGGGACGGC,3,4.2,4.14,0.816,4.12,2.93,0.964,1.14
CCGAGTAGGTTAGGGGGCATTCAGGCAACGGTGA,2.12,2.21,1.79,1.54,2.03,2.4,1.37,2.8
CGATCTAGGTCATCCAGGACAGTGAATACATTGA,3.01,4.03,4.66,2.18,2.71,3.78,2.35,2.06
TCTTATAGGTAAATGCTAGGTGAAAGTCCGATCT,0.569,0.602,0.586,1.88,0.669,1.52,0.924,0.694
TCTTCTAGATCAAAGGTTAAGAAAGCCGAAGCCT,1.54,1.99,1.03,0.838,2.95,1.51,-0.597,0.119
GCATATAGGTAATACAAAGTGAAAGTCCGATTGT,-0.658,0.129,0.264,0.278,0.0953,0.0465,-0.756,-0.321
CCTACTGGGCCAACGGTCATTGATTCCAATGCTC,1.45,0.293,0.841,-0.454,-0.191,-0.306,-0.382,-0.141
ACTAGTTGGTCAGCTGAGGTCACGCACAATTCGG,4.79,4.85,4.8,1.32,4.79,5.26,5.78,3.51
TCTCGGGGGACACGAAGGTCAGAGCTTTCCAGAG,4.17,4.68,5.9,1.89,3,3.32,1.58,1.76
TAGCCTAGGTCATTGGGCCAGTTTAGTACGCATC,2.94,3.74,3.68,1.46,2.81,3.03,1,1.46
ATCCCTAGGTAAGACTCAGTTCAGTGAAGAACGC,0.754,-0.0118,-0.0617,0.567,0.0289,0.832,1,1.07
TCAGACAGGGGAAGGTAACTCAGGTACGCAGTCG,0.725,0.0159,-0.128,1.16,0.547,1.38,1.02,0.491
TTACCAAGGTGAAGGTCGTTAATCCCTCTGTAGA,1.62,1.07,0.814,-0.0664,1.54,2.22,0.878,0.939
CCTAGCAGGCCATGGTCACTCAAGCATTTCGCTT,0.33,-0.134,0.141,-0.0842,-0.236,-0.37,-0.618,-0.529
CCGCCTGGGGCAGAAAGGTTACCATACCATCCGG,2.37,1.47,1.32,-0.959,1.55,1.03,-0.231,0.052
AGAATGAGGTTAAGATCTGGGAAACAGAATACAT,0.808,2.11,1.54,1.04,2.48,2.26,0.582,0.27
GCTCGGAGGACAAGGTTAGAGCTTTGTCCGTAGA,0.733,0.376,1.01,-0.384,0.102,1.28,-0.0516,-0.796
TTACCAAGGTGAAAGCTCGTTGATGCACGCCTTG,0.13,0.342,0.28,-0.23,0.617,1.38,0.107,-0.644
